Compounds with a hit are over-represented: about 5.7% of the library has one in this group of screens.
Gal4-VP16 FLuc: VP16 counterscreen qHTS for inhibitors of ROR gamma transcriptional activity | Potency, µM (top dose mostly 53.6 µM), actives largely listed as inhibitors | Drosophila S2 Gal4-VP16 UAS-luciferase, luminescence, 20 h | 310,000 tested, 3.5% active;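 note: Gal4-VP16 expression switched on by copper sulfate through the metallothionein promoter; nearly all actives have a fitted effect of over 50% in size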
RORgamma inh: qHTS for inhibitors of ROR gamma transcriptional activity; AID 2551, 2010; Drosophila S2 Gal4-RORgamma UAS-luciferase reporter, 20 h; Potency, µM (top dose mostly 53.6 µM), usual class: inhibitors; 310,000 tested, 5.4% active; note: nearly all actives have a fitted effect of over 60% in size
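Drosophila S2 cells stably expressing Gal4-DBD/mouse RORγ fusion under metallothionein promoter plus UAS-luciferase; compound 1 h, then 700 uM CuSO4 induction for 20 h at ambient temperature; inhibition read as reduced luminescence.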
NPSR antagonist: qHTS Assay for Antagonists of the Neuropeptide S Receptor: cAMP Signal Transduction. Q6W5P4. CHO-NPSR cells, cAMP TR-FRET, antagonist mode. Potency, µM (titrated, usually from 38.3 µM), actives largely listed as inhibitors. 220,000 tested, 1% active. AID 1461, 2008; note: nearly all actives have a fitted effect of over 50% in size
Target sequence (Q6W5P4 whole entry, looked up): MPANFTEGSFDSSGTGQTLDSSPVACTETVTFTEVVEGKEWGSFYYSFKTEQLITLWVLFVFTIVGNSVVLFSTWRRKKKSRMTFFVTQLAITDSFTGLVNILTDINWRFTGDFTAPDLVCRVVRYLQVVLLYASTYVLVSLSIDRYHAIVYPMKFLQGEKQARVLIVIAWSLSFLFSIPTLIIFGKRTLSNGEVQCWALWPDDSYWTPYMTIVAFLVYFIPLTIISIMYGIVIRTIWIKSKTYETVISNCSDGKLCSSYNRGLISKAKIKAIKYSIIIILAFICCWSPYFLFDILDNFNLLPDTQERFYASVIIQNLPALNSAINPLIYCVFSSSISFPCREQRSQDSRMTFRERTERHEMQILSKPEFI
B2AR arrestin: qHTS assay of beta-arrestin-biased ligands of beta2-adrenergic receptor | 330,000 tested, 0.02% active | Potency, µM (highest dose often 46.1 µM), actives largely listed as activators | AID 492947, 2010 | beta-arrestin recruitment to beta2AR, cell-based reporter; note: nearly all actives have a fitted effect of over 65% in size
A number is an active result; [ ] = another dose, or the depositor's remark. Calls come from the whole dose curve; as a rule, active = well fitted curve in the direction sought with a large enough effect; inconclusive = small, poorly fitted or top-dose-only effect, or another doubt; inactive = no such curve, though single readings can be large; an effect the other way counts as inactive or inconclusive.

How did Cc1ccc2[nH]c(C)c(/C=N/Nc3nc4ccccc4s3)c2c1 do in these assays?
Gal4-VP16 FLuc: inactive; RORgamma inh: inactive; NPSR antagonist: inactive; B2AR arrestin: inactive

How did COc1cccc2oc(-c3ccc(O)cc3)cc(=O)c12 do in these assays?
Gal4-VP16 FLuc: inconclusive; RORgamma inh: inactive

Results for Cc1ccccc1CSCC(=O)N/N=C/c1cccs1 ?
Gal4-VP16 FLuc: inactive; RORgamma inh: 18µM; NPSR antagonist: inactive; B2AR arrestin: inactive

What do the screens show for `CCC(=O)Nc1ccc(NC(=O)CSc2nnnn2Cc2ccccc2)cc1C`?
Gal4-VP16 FLuc: inactive; RORgamma inh: inactive; B2AR arrestin: inactive

Results for CCOc1ccc(C(=O)NCCCN(CC)CC)cc1 ?
Gal4-VP16 FLuc: inactive; RORgamma inh: inactive; NPSR antagonist: inactive; B2AR arrestin: inactive

How did CC(=O)Nc1ccc(NC2=C/C(=N/S(=O)(=O)c3cccs3)c3ccccc3C2=O)cc1 do in these assays?
Gal4-VP16 FLuc: 5µM; RORgamma inh: 7.1µM; NPSR antagonist: 7.9µM; B2AR arrestin: inactive

How did C=CCN1CC(C(=O)N(CCCN(C)C)C(=O)NCC)CC2c3cccc4[nH]cc(c34)CC21 (stereo not drawn) do in these assays?
Gal4-VP16 FLuc: inactive; RORgamma inh: inactive

How did COc1ccc(C2=C/C(=C\c3cccc(OC(C)=O)c3)C(=O)O2)cc1 do in these assays?
Gal4-VP16 FLuc: inconclusive; RORgamma inh: 7.1µM; NPSR antagonist: inactive; B2AR arrestin: inactive

Results for Cc1ccc(-c2oc3ccccc3c(=O)c2O)cc1 ?
Gal4-VP16 FLuc: 12.6µM; RORgamma inh: 3.98µM; NPSR antagonist: inactive; B2AR arrestin: inactive

Results for Cc1cccc(NC(=S)N(CCN(C)C)C(C)c2ccccn2)c1 (stereo not drawn) ?
Gal4-VP16 FLuc: inactive; RORgamma inh: 11.2µM; NPSR antagonist: inactive; B2AR arrestin: inactive

What do the screens show for `CN(C)c1ccc(/C=N/N=C2/NC(=O)/C(=C/c3ccc([N+](=O)[O-])cc3)S2)cc1`?
Gal4-VP16 FLuc: inconclusive; RORgamma inh: 2.8µM; NPSR antagonist: inactive; B2AR arrestin: inactive

What do the screens show for `CC1CCCCN1S(=O)(=O)c1ccc(C(=O)Nc2nnc(-c3ccco3)o2)cc1` (stereo not drawn)?
Gal4-VP16 FLuc: 0.63µM; RORgamma inh: 0.71µM; B2AR arrestin: inactive

Results for COc1ccc2nc(NC(=O)CN(c3ccc(C)cc3)S(=O)(=O)c3c(C)nn(C)c3C)sc2c1 ?
Gal4-VP16 FLuc: 18µM; RORgamma inh: inactive; NPSR antagonist: inconclusive; B2AR arrestin: inactive

How did Cc1cccc(NC(=S)NC(=O)c2ccc(-c3ccccc3)cc2)n1 do in these assays?
Gal4-VP16 FLuc: inconclusive; RORgamma inh: 3.98µM; B2AR arrestin: inactive

Results for COc1ccc(C(=O)NC(=S)Nc2ccccc2F)cc1 ?
Gal4-VP16 FLuc: 11.2µM; RORgamma inh: 4.47µM; NPSR antagonist: inactive; B2AR arrestin: inactive

How did CCN(C(=O)COC(=O)COc1ccc(Cl)c(C)c1)C1CCS(=O)(=O)C1 (stereo not drawn) do in these assays?
B2AR arrestin: inactive

Results for COc1cc(SC)ccc1C(=O)Nc1ccc(Br)cn1 ?
Gal4-VP16 FLuc: 7.9µM; RORgamma inh: 2µM; NPSR antagonist: inactive; B2AR arrestin: inactive

How did O=C(Nc1ccccc1C(=O)Nc1nnc(C(F)(F)F)s1)c1ccccc1Cl do in these assays?
Gal4-VP16 FLuc: 15.8µM; RORgamma inh: inconclusive; NPSR antagonist: inconclusive; B2AR arrestin: inactive

Results for O=C(NCCC1=CCCCC1)C1CCN(S(=O)(=O)c2ccc(Br)s2)CC1 ?
Gal4-VP16 FLuc: inactive; RORgamma inh: inconclusive; NPSR antagonist: inactive; B2AR arrestin: inactive

Results for CC(=O)c1cccc(NC(=O)/C=C/c2ccc([N+](=O)[O-])s2)c1 ?
Gal4-VP16 FLuc: 4.5µM; RORgamma inh: 10µM; NPSR antagonist: inactive; B2AR arrestin: inactive

What do the screens show for `C/C(=N\Nc1ccccn1)c1ccc(C(C)C)cc1`?
Gal4-VP16 FLuc: 11µM; RORgamma inh: 4µM; NPSR antagonist: inactive; B2AR arrestin: inactive

Results for CCCCn1c(-c2csc(C(C)C)c2)n[nH]c1=S ?
Gal4-VP16 FLuc: inconclusive; RORgamma inh: 4µM; NPSR antagonist: inactive; B2AR arrestin: inactive

Results for COc1ccccc1NC(=S)NCCSc1ccc(C)cc1 ?
Gal4-VP16 FLuc: 11µM; RORgamma inh: 13µM; NPSR antagonist: inactive; B2AR arrestin: inactive

What do the screens show for `CCCCC(=O)Nc1nc2ccc(C(=O)OC)cc2s1`?
Gal4-VP16 FLuc: inconclusive; RORgamma inh: 8.91µM; NPSR antagonist: inactive; B2AR arrestin: inactive

Results for COc1ccc(NC(=S)NCC2CCCO2)c(OC)c1 (stereo not drawn) ?
Gal4-VP16 FLuc: inactive; RORgamma inh: inactive; NPSR antagonist: inactive; B2AR arrestin: inactive

Results for CCCOc1ccc(NCC(=O)Nc2ccc(C)cc2C)cc1 ?
Gal4-VP16 FLuc: inactive; RORgamma inh: inactive; NPSR antagonist: inactive; B2AR arrestin: inactive

What do the screens show for `Cc1ccc(S(=O)(=O)N2CCC(C(=O)N3CC(C)OC(C)C3)CC2)cc1` (stereo not drawn)?
Gal4-VP16 FLuc: inactive; RORgamma inh: inactive; B2AR arrestin: inactive

How did CNC(=S)N(CCc1c(C)[nH]c2ccc(Cl)cc12)Cc1cccs1 do in these assays?
Gal4-VP16 FLuc: inactive; RORgamma inh: inconclusive; NPSR antagonist: inactive; B2AR arrestin: inactive

How did Cc1cc(/C=c2\sc3nc4ccccc4n3c2=O)c(C)n1-c1ccc(C(=O)O)cc1 do in these assays?
Gal4-VP16 FLuc: inactive; RORgamma inh: inactive; NPSR antagonist: inactive; B2AR arrestin: inactive

Results for CCOc1ccc(CN2CCC(C(=O)Nc3cccc(-c4ccn[nH]4)c3)CC2)cc1Cl ?
Gal4-VP16 FLuc: inactive; RORgamma inh: inactive; B2AR arrestin: inactive

Results for CC(=O)c1c(N2CCN(C)CC2)nc(=S)n(Cc2ccccc2)c1C ?
Gal4-VP16 FLuc: inactive; RORgamma inh: inactive; NPSR antagonist: inactive; B2AR arrestin: inactive

How did Cc1cc[n+](CCC(=O)O)c2ccccc12 do in these assays?
Gal4-VP16 FLuc: inactive; RORgamma inh: inactive; NPSR antagonist: inactive; B2AR arrestin: inactive

Results for C#CCCCO/N=C1/C[C@@H](O)[C@@H](O)[C@@H]2[C@@H]3C(=O)N(C(C)(C)C)C(=O)[C@H]3CC[C@H]12 ?
Gal4-VP16 FLuc: inactive[10 µM]; RORgamma inh: inactive[10 µM]

Results for C[C@@H]1CN2[C@H](c3ccc(Br)cc3)[C@H](C)CC[C@H]2C(=O)O1 ?
Gal4-VP16 FLuc: inactive[10 µM]; RORgamma inh: inactive[10 µM]

What do the screens show for `CCn1cc(C(=O)NC(=S)Nc2ccccc2[N+](=O)[O-])cn1`?
Gal4-VP16 FLuc: inconclusive; RORgamma inh: inconclusive; B2AR arrestin: inactive

Results for COc1ccc(CCNc2c(C)c(C)nc3ncnn23)cc1 ?
Gal4-VP16 FLuc: 6.3µM; RORgamma inh: inactive; NPSR antagonist: inactive; B2AR arrestin: inactive

What do the screens show for `CC1=C(C(=O)Nc2cccc(C)n2)C(c2ccc3c(c2)OCO3)C2=C(CC(c3ccco3)CC2=O)N1` (stereo not drawn)?
Gal4-VP16 FLuc: inactive; RORgamma inh: inactive; NPSR antagonist: inactive; B2AR arrestin: inactive
